Values without a mark were called inactive.

This assay deals with Meloidogyne hapla J2. The experiment in a line: proportion of mobile M. hapla J2 relative to DMSO control (fraction of DMSO control); higher = more viable, less nematicidal, active = 0.7 or less. Conditions: 60 µM; 5 days; temperature: 20 °C. An outline of the steps: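 Two biological replicates were run and averaged, each on 96-well plates in which about 25 M. hapla J2 sat in distilled water per well. Compound was pinned in to give 60 µM final and 0.6% v/v DMSO, and the sealed plates were shaken at 200 rpm and 20 °C for 5 days before 2 µL 1 M NaOH was added. Mobility was scored microscopically and divided by the mean from the plate's DMSO-only wells, of which there were eight.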
In the case of `COc1ccc(-c2noc(CSc3ccc(C)cc3)n2)cc1`, the “proportion of mobile M. hapla J2” value was 1.03.

With `Ic1ccc(-c2nc(-c3cccnc3)no2)cc1`, the “proportion of mobile M. hapla J2” value was 1.02.

Regarding `c1coc(-c2nnc(-c3ccco3)o2)c1`, the “proportion of mobile M. hapla J2” value is 1.03.

Consider `CCCOc1ccc(-c2nc(-c3ccncc3)no2)cc1`, for which the “proportion of mobile M. hapla J2” value was 0.85.

Regarding `c1cncc(-c2noc(-c3cccc4ccccc34)n2)c1`, the “proportion of mobile M. hapla J2” value is 1.04.

As for `Cc1ccc(-c2noc(-c3ccc(Br)cc3)n2)cc1`, the “proportion of mobile M. hapla J2” value was 1.05.

With `FC(F)(F)c1cccc(-c2noc(-c3cccnc3)n2)c1`, the “proportion of mobile M. hapla J2” value is 0.813.

Take `COc1ccc(-c2noc(CSc3nc(C)cc(C)n3)n2)cc1`: the “proportion of mobile M. hapla J2” value was 0.992.

With `COc1ccc(-c2nc(C3CCCCC3)no2)cc1`, the “proportion of mobile M. hapla J2” value was 0.896.

As for `COc1ccccc1-c1nnc(SCc2ccccc2C#N)o1`, the “proportion of mobile M. hapla J2” value was 0.94.

`Cc1cc(C)c(C)c(OCc2nc(-c3ccccc3)no2)c1`: the “proportion of mobile M. hapla J2” value is 0.95.

Turning to `Clc1ccc(OCc2nc(-c3cccs3)no2)cc1`, the “proportion of mobile M. hapla J2” value is 0.923.

Take `Cc1ccc(-c2noc(COc3ccc(Cl)cc3C)n2)cc1`: the “proportion of mobile M. hapla J2” value was 0.996.

Regarding `O=C(CSc1nnc(-c2ccccc2)o1)Nc1cccc(Cl)c1`, the “proportion of mobile M. hapla J2” value was 1.

On to `Cc1cccc(OCc2nc(-c3ccc(Br)cc3)no2)c1`, for which the “proportion of mobile M. hapla J2” value was 1.04.

Turning to `O=C(CSc1nnc(-c2ccccc2)o1)Nc1cccc(Br)c1`, the “proportion of mobile M. hapla J2” value is 1.05.

On to `Cc1ccc(-c2nnc(SCc3ccccc3F)o2)cc1`, for which the “proportion of mobile M. hapla J2” value is 0.636 (active).

Consider `COc1ccccc1-c1nc(-c2ccccc2Cl)no1`, for which the “proportion of mobile M. hapla J2” value was 0.899.

Take `CC(C)Oc1ccc(-c2nc(-c3ccccc3)no2)cc1`: the “proportion of mobile M. hapla J2” value is 0.993.

The record behind these values is the supplement of paper PMC11219838.
